Our source for the binding signal values is article PMC3315485, “Probing the Informational and Regulatory Plasticity of a Transcription Factor DNA–Binding Domain”.

In this assay the target is T1, MarA TRR (Escherichia coli, UniProt P0ACH5 1-127, W40T;Q43R).
T1 sequence: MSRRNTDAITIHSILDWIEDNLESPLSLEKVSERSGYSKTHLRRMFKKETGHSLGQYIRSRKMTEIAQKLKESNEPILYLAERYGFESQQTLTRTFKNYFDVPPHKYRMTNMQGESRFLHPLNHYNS
The assay is described as follows: MITOMI; MITOMI, 295 K (22 C); buffer, salt and pH not stated in the material; high values mean tight binding. The note with it: protein: ivt; label: fluorescent; dsDNA, one strand shown. In short, it runs like this:
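Each fluorescently labelled MarA protein variant, made by in vitro transcription and translation with the RTS E. coli HY kit plus tRNA-lys-bodipy-fl, was tested by MITOMI against 64 synthesized mar binding site variants. Protein and DNA fluorescence were read on Genepix at 295K. Association constants, measured by MITOMI, are reported for each site relative to the highest-affinity site for the same protein variant.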
As to ATGGTGCGTTTTGCTAAAT, the binding signal was 0.382 Ka relative to the best site of the variant. For ATGTGGCGTTTTGCTAAAT the value was 0.493 Ka relative to the best site of the variant; for ATGACCCGTTTTGCTAAAT, 0.379 Ka relative to the best site of the variant; for ATGTACCGTTTTGCTAAAT, 0.417 Ka relative to the best site of the variant. On to ATGCTTCGTTTTGCTAAAT, for which the binding signal was 0.576 Ka relative to the best site of the variant.

For the sequence ATGGTCCGTTTTGCTAAAT, the binding signal is 0.442 Ka relative to the best site of the variant. The value for ATGTTGCGTTTTGCTAAAT was 0.665 Ka relative to the best site of the variant. Consider ATGCCGCGTTTTGCTAAAT, for which the binding signal is 0.561 Ka relative to the best site of the variant. Regarding ATGTAACGTTTTGCTAAAT, the binding signal is 0.492 Ka relative to the best site of the variant. With ATGATACGTTTTGCTAAAT, the binding signal was 0.498 Ka relative to the best site of the variant. Consider ATGAAACGTTTTGCTAAAT, for which the binding signal is 0.36 Ka relative to the best site of the variant. Regarding ATGTGTCGTTTTGCTAAAT, the binding signal is 0.424 Ka relative to the best site of the variant. For the sequence ATGTGACGTTTTGCTAAAT, the binding signal is 0.413 Ka relative to the best site of the variant. Consider ATGGCGCGTTTTGCTAAAT, for which the binding signal is 0.415 Ka relative to the best site of the variant. As for ATGACTCGTTTTGCTAAAT, the binding signal was 0.382 Ka relative to the best site of the variant. On to ATGATTCGTTTTGCTAAAT, for which the binding signal is 0.453 Ka relative to the best site of the variant.

In the case of ATGTCGCGTTTTGCTAAAT, the binding signal was 0.463 Ka relative to the best site of the variant. The value for ATGTGCCGTTTTGCTAAAT was 0.407 Ka relative to the best site of the variant; that for ATGAAGCGTTTTGCTAAAT was 0.338 Ka relative to the best site of the variant. ATGATCCGTTTTGCTAAAT: the binding signal is 0.466 Ka relative to the best site of the variant. On to ATGTCTCGTTTTGCTAAAT, for which the binding signal is 0.462 Ka relative to the best site of the variant. Consider ATGCCACGTTTTGCTAAAT, for which the binding signal is 0.497 Ka relative to the best site of the variant.

As for ATGATGCGTTTTGCTAAAT, the binding signal is 0.404 Ka relative to the best site of the variant. On to ATGGCACGTTTTGCTAAAT, for which the binding signal is 0.392 Ka relative to the best site of the variant. For ATGAGGCGTTTTGCTAAAT the value was 0.475 Ka relative to the best site of the variant; for ATGGGTCGTTTTGCTAAAT, 0.334 Ka relative to the best site of the variant. In the case of ATGGGGCGTTTTGCTAAAT, the binding signal was 0.451 Ka relative to the best site of the variant. As to ATGAGACGTTTTGCTAAAT, the binding signal was 0.362 Ka relative to the best site of the variant. Consider ATGTAGCGTTTTGCTAAAT, for which the binding signal is 0.356 Ka relative to the best site of the variant. As for ATGCCTCGTTTTGCTAAAT, the binding signal is 0.474 Ka relative to the best site of the variant. With ATGACGCGTTTTGCTAAAT, the binding signal was 0.302 Ka relative to the best site of the variant.
